Assay results: ChEMBL document CHEMBL4513216, “Probing the Open Global Health Chemical Diversity Library for Multistage-Active Starting Points for Next-Generation Antimalarials” (ACS Infect Dis, 2020)
The campaign covered roughly 68,000 compounds. About 2,700 (4%) showed an effect of 50% or more. What follows is part of a selection rich in strong results, with near analogues and random picks from the rest.

tested on: Plasmodium berghei; assay: Screen against P. berghei liver stage (PbLuc), transformed with Luciferase, at 2uM; type: functional, HepG2; details: tested at 2 uM

| Compound | INHIBITION [%] |
| --- | --- |
| CN(C)C(=O)c1cn[nH]c1C1CCCN1Cc1nccn1C (configuration not stated) | 11.2 |
| Cc1ccccc1[C@@H]1CN(Cc2ccc(C(F)(F)F)nc2)C[C@H]1C(=O)O | 67.28 |
| Cc1cnn(CC2CN(Cc3cccnc3)CCO2)c1 (configuration not stated) | 41.76 |
| Cc1nc(C)c(S(=O)(=O)NC(=O)c2ccsc2)s1 | 68.08 |
| Cc1ccccc1CN1CCCC1c1cccc(Nc2nccs2)n1 (configuration not stated) | 15.61 |
| Cc1cn2c(n1)CCC(NC(=O)COCCOc1ccccc1)C2 (configuration not stated) | 1.49 |
| Cc1nc2n(n1)CC(Nc1nc(C(F)(F)F)nc3ccccc13)CC2 (configuration not stated) | 19.12 |
| Cc1nc(CN2C[C@@H]3CN(C(=O)c4cccn4C)C[C@@H]3C2=O)cs1 | -32.67 |
| Cc1ccc(CS(=O)(=O)Cc2nc(N)nc(N(C)C)n2)cc1 | -44.8 |
| CNc1nc(N2CCC3(CCCNC3=O)C2)nc2c1CCC2 (configuration not stated) | 56.49 |
| COc1cccc(Cn2cc(N3C(=O)[C@H]4CCCC[C@H]4C3=O)cn2)c1 | -3.8 |
| CC(C)Oc1ncc(C(=O)N2CCc3ccc(O)cc3C2)cc1Cl | 11.33 |
| CC(NC(=O)c1cccnc1N(C)C)c1ccccc1Br (configuration not stated) | 20.32 |
| c1nc(N2CCCC(Cn3cncn3)C2)c2ccsc2n1 (configuration not stated) | -1.74 |
| CN(C)CCNC(=O)c1noc2c1CN(C(=O)N(C)C)CC2 | 59.76 |
| O=C(NCCCO)Nc1cnc2cc(Cl)ccc2c1O | 47.4 |
| O=S(=O)(Nc1cnn(C2CCOCC2)c1)c1ccc(F)c(F)c1 | -38.4 |
| CSCC(C)(O)CNS(=O)(=O)c1cccc(C)c1 (configuration not stated) | 9.27 |
| Cn1cc(-c2nc(CN3CCc4c(ncn4C)C3)cs2)cn1 | 14.06 |
| CCCOc1cc(CNC(=O)Nc2ccc(C)cc2)ccn1 | 5.88 |
| CCNC(=O)c1cnc(Cc2ccc(F)cc2)s1 | 6.55 |
| COc1ccnc(CN2CCCC(CCc3ccc(F)cc3)C2)c1OC (configuration not stated) | 58.03 |
| OCc1ccc(CNc2ccccc2CN2CCC(O)CC2)o1 | 5.02 |

| Compound | INHIBITION [%] |
| --- | --- |
| Cc1cc(N2CCOC(C)(C(=O)N(C)C)C2)ncn1 (configuration not stated) | 58.29 |
| CCCNC(=O)CCNC(=O)c1ccccc1N1CCOCC1 | -21.71 |
| CC(CN1CCOCC1)NC(=O)N1CCCC1 (configuration not stated) | 34.93 |
| Cc1cnn(CC2CCCN2Cc2nc3ccccc3n2C)c1 (configuration not stated) | 9.9 |
| CCn1c(C2CCN(C(=O)c3cc(CC(C)C)on3)CC2)nn(C)c1=O | -5.44 |
| COc1ccc(-c2nc(C(=O)NCC3CCOC3)cs2)cc1OC (configuration not stated) | 60.09 |
| Cc1nc(C)n(CC2CCCN2Cc2ncc(C(C)(C)C)o2)n1 (configuration not stated) | -39.72 |
| CN1CCCC(c2cccc(-c3cccc(Cl)c3)n2)C1 (configuration not stated) | 51.5 |
| Cc1cccc(CN2C[C@@H]3CN(C(=O)NC(C)C)C[C@@H]3C2=O)n1 | 35.34 |
| CN(C)Cc1nnc(C2CCCN(c3nccc4ccccc34)C2)n1C (configuration not stated) | 63.01 |
| Nc1ncc(-c2cccc(NC(=O)[C@@H]3CCCCN3)c2)cn1 | 14.95 |
| Cc1nn(C)c(N2CCOCC2)c1CNCc1ccc2c(c1)OCO2 | 18.01 |
| O=C1CCC(c2nc(C3CCNCC3)no2)N1 (configuration not stated) | -6.77 |
| COc1ccc(CN2CC[C@H]3O[C@@H](C(=O)NCC4CC4)CC[C@H]32)cc1 | 44.4 |
| CCOCC(O)CN1CCN(C(=O)c2ccccc2F)CC1 (configuration not stated) | 30.29 |
| Cc1ncccc1C(=O)Nc1ccc2ccn(CCN(C)C)c2c1 | 10.23 |
| CC(C)Nc1cc(N2CCC(n3cc(C4CC4)nn3)CC2)ncn1 | -46.8 |
| CNc1nnc(CCn2nc(C)c(Br)c2C)s1 | 6.05 |
| CCCn1cnc2c1CN(S(=O)(=O)c1ccc(F)cc1)[C@H](C(=O)OC)C2 | 46.32 |
| CCc1ccc(C(=O)N2CCCC(CNS(C)(=O)=O)C2)o1 (configuration not stated) | -23.94 |
| CC1CCN(C(=O)c2cc(NC(=O)c3ccccc3)n(C)n2)CC1 | -57.06 |
| CCOCCN1CCc2cncnc2C1 | 31.51 |
| COc1ccc(CC(=O)N2CCCN(c3ccc(C#N)cc3)CC2)cc1 | -28.34 |

| Compound | INHIBITION [%] |
| --- | --- |
| Fc1cc(Cl)cnc1N1CCCC(c2nccn2Cc2ccncc2)C1 (configuration not stated) | 17.69 |
| O=C(Cc1csc(-c2ccco2)n1)N1CCSCC1 | 50.76 |
| Oc1cc(-c2ccccn2)nc(C2CCN(Cc3ccncc3)CC2)n1 | -1.49 |
| Cc1ccc(F)cc1NC(=O)C1CCCN1C(=O)C(C)C (configuration not stated) | 15.27 |
| O=C1NC2(CCN(Cc3ccccc3Cl)CC2)CC1c1ccccc1 (configuration not stated) | 5.92 |
| CCCC(=O)N1CCN(CCN(C)C)c2nc(C)ccc2C1 | 19.51 |
| CCc1nnsc1C(=O)NCCc1nnc2n1CCC2 | -8.74 |
| NS(=O)(=O)c1cnn(CC(=O)Nc2c(Cl)cccc2Cl)c1 | 68.04 |
| CCOc1ccccc1CNC(=O)N1CCC(n2cncn2)CC1 | -111.08 |
| O=C1NCC2(CCCN(Cc3cccnc3)C2)Oc2ccccc21 (configuration not stated) | 24.06 |
| Cc1noc2nc(C3CCN(Cc4ccccn4)CC3)cc(C(F)F)c12 | -32.4 |
| CC(C)(C)CNCC1(O)CCCN(Cc2ccccc2F)C1=O (configuration not stated) | 36.66 |
| CCCc1nc(C)c(C(=O)NS(=O)(=O)c2cccnc2)s1 | -25.2 |
| Cn1cc(CN2CCOC(c3nccnc3-c3cccc(F)c3)C2)cn1 (configuration not stated) | 11.74 |
| Cc1occc1C(=O)N1CCC2(CCCN(Cc3nccs3)C2)C1 (configuration not stated) | 50.61 |
| CNC(=O)[C@H]1C[C@H]2CN(C(=O)Nc3ccc(F)cc3)C[C@@H]1O2 | 56.15 |
| Cc1nc2c(c(=O)[nH]1)CN(C(=O)CCC1CCCN(C)C1)C2 (configuration not stated) | 19.48 |
| CC(=O)N(Cc1noc(C)n1)C1CCN(Cc2ncc(C(C)C)o2)C1 (configuration not stated) | 8.06 |
| Cn1cc(C(=O)O)c(-c2ccc(F)cc2F)n1 | 31.51 |
| CC(C)Nc1cc(N2CCC(n3cc(CCO)nn3)CC2)ncn1 | 69.71 |
| CN(CCCNC(=O)c1ccccc1OCC(N)=O)CC(F)(F)F | 51.96 |
